Results on 58 compounds are retold here after PubChem BioAssay (NCATS).

The source made the active and inactive calls. The call rests on the fitted dose curve; in most records, active means well fitted curve in the direction sought with a large enough effect; inconclusive means small, poorly fitted or top-dose-only effect, or another doubt; inactive means no such curve, though single readings can be large; an effect the other way counts as inactive or inconclusive.

In test [1] the target is Alpha-galactosidase (Coffea arabica) (UniProt Q42656). Briefly: Counterscreen for Glucocerebrosidase Inhibitors: qHTS Assay for Coffee Bean alpha-Galactosidase at pH 4.5 (AID 957). To be noted: purified coffee bean alpha-galactosidase, fluorogenic substrate; series mostly up to 76.9 µM. Put shortly: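 Green coffee bean enzyme (2 nM final) was incubated with compounds (0.7 nM to 77 uM) and 4-methylumbelliferyl alpha-D-galactopyranoside (80 uM final) in 50 mM citric acid, 0.005% Tween-20, pH 4.5, 20 min at room temperature; AC50 from Hill fits.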
Background: A counterscreen serves to expose hits that act by an unwanted route or on another target.

Test [2] shares this target. Description: Counterscreen for Glucocerebrosidase Inhibitors: qHTS Assay for Coffee Bean alpha-Galactosidase at pH 5.9 (AID 998). To be noted: coffee bean alpha-galactosidase enzyme assay; series mostly up to 76.9 µM. Put shortly: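 Green coffee bean enzyme (2 nM) with 4-methylumbelliferyl alpha-D-galactopyranoside (80 uM) in 50 mM citric acid, 0.005% Tween-20, pH 5.9, 20 min at room temperature; compounds 0.7 nM–77 uM. Stopped at pH 10, fluorescence Ex365/Em440; Hill-fit AC50.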

Sequence of Alpha-galactosidase (Coffea arabica) (Q42656 whole entry, looked up): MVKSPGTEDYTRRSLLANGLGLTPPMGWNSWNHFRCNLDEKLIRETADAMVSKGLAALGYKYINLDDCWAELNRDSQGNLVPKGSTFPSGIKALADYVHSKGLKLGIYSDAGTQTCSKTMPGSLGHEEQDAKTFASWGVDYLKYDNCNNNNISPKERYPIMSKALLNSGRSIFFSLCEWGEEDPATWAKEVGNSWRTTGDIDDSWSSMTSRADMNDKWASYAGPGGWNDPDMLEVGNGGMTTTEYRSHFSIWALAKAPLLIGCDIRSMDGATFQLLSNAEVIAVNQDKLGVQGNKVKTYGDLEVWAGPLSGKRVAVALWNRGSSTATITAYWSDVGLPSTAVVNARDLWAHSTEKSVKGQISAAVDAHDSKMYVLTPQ

For `C[C@H](N)C1CCC(C(=O)Nc2ccncc2)CC1` (stereo partly specified), the outcome in test [1] and in test [2] was inactive.
In the case of `CN=C(NC#N)Nc1ccc(C2=NNC(=O)C[C@@H]2C)cc1`, the call in test [1] and in test [2] was inactive.
`CN1C[C@@H](C(=O)N[C@]2(C)O[C@]3(O)[C@H]4CCCN4C(=O)[C@H](Cc4ccccc4)N3C2=O)C[C@H]2c3cccc4[nH]cc(c34)C[C@@H]21`: the outcome in test [1] and in test [2] was inactive.
In the case of `CC1=C(C(=O)O)N2C(=O)[C@@H](NC(=O)[C@@H](N)C3=CCC=CC3)[C@@H]2SC1`, the result in test [1] and in test [2] was inactive.
For the compound `C[C@H]1CN(S(=O)(=O)c2cccc3cnccc23)CCN1`, the result in test [1] and in test [2] was inactive.
On to `C=CCc1ccccc1OC[C@H](O)CNC(C)C`, for which the compound was classed as inactive in test [1] and in test [2].
In the case of `CN1Cc2c(N)cccc2[C@H](c2ccccc2)C1`, the outcome in test [1] and in test [2] was inactive.
For `C[C@H](N=C(NC#N)Nc1ccncc1)C(C)(C)C`, the call in test [1] and in test [2] was inactive.
For `CN(C)CCCO[C@H]1[C@H]([C@H](O)CO)O[C@H]2OC(C)(C)O[C@@H]21`, the result in test [1] and in test [2] was inactive.
On to `CC(C)(C)c1onc(OCP(=O)(O)O)c1C[C@@H](N)C(=O)O`, for which the call in test [1] and in test [2] was inactive.
`COc1ccc(CCN(C)CCC[C@@](C#N)(c2cc(OC)c(OC)c(OC)c2)C(C)C)cc1OC`: the call in test [1] and in test [2] was inactive.
With `CC[C@]1(C)CC(=O)NC1=O`, the result in test [1] and in test [2] was inactive.
For the compound `CCCCOc1cc(C[C@@H]2CNC(=O)N2)ccc1OC`, the call in test [1] and in test [2] was inactive.
On to `C=C(C)[C@@H]1CC=C(C(=O)O)CC1`, for which the call in test [1] and in test [2] was inactive.
For `O=C(OCCN1CCCCC1)c1c[nH]c2ccccc12`, the call in test [1] and in test [2] was inactive.
In the case of `CN1CCc2cc(Cl)c(O)cc2[C@H](c2ccccc2)C1`, the compound was classed as inactive in test [1] and in test [2].
`CSc1ccc2c(c1)[C@H](N1CCN(C)CC1)Cc1ccccc1S2`: the compound was called inactive in test [1] and in test [2].
For `Cn1c(=O)c2c(nc(/C=C\c3cccc(Cl)c3)n2C)n(C)c1=O`, the call in test [1] and in test [2] was inactive.
`C[C@@H](COc1ccc(/C=C\c2ccccc2)cc1)[N+](C)(C)C`: the compound was called inactive in test [1] and in test [2].
As for `CCCN(CCc1ccccc1)[C@H]1CCc2c(O)cccc2C1`, the call in test [1] and in test [2] was inactive.
`CC(C)COC[C@H](CN(Cc1ccccc1)c1ccccc1)N1CCCC1`: the call in test [1] and in test [2] was inactive.
With `Nc1ncnc2c1nc(Sc1ccc(Cl)cc1)n2[C@@H]1O[C@H]2COP(=O)(O)O[C@@H]2[C@H]1O`, the compound was classed as inactive in test [1] and in test [2].
Turning to `CC(C)C[C@H](NC(=O)[C@@H]1O[C@H]1C(=O)O)C(=O)NCCCCN=C(N)N`, the call in test [1] and in test [2] was inactive.
Consider `C[C@H](O)[C@H](O)[C@@H]1CNc2nc(N)[nH]c(=O)c2N1`, for which the compound was classed as inactive in test [1] and in test [2].
On to `CCCN1C[C@@H](CSC)C[C@H]2c3cccc4[nH]cc(c34)C[C@@H]21`, for which the call in test [1] and in test [2] was inactive.
For the compound `O=C(NC[C@H]1CCCCN1)c1cc(OCC(F)(F)F)ccc1OCC(F)(F)F`, the outcome in test [1] and in test [2] was inactive.
`COCCOC(=O)C1=C(C)NC(C)=C(C(=O)OC(C)C)[C@@H]1c1cccc([N+](=O)[O-])c1`: the compound was classed as inactive in test [1] and in test [2].
With `C[C@@H](/C=C\c1cccc(Oc2ccc(F)cc2)c1)N(O)C(N)=O`, the compound was classed as inactive in test [1] and in test [2].
Consider `O[C@@](CCN1CCCCC1)(c1ccccc1)C1CCCCC1`, for which the compound was classed as inactive in test [1] and in test [2].
For the compound `CNc1ncnc2c1ncn2[C@H]1C[C@@H](OP(=O)(O)O)[C@H](COP(=O)(O)O)O1`, the outcome in test [1] and in test [2] was inactive.
Take `CCCC[C@]1(C2CCCC2)Cc2cc(OCC(=O)O)c(Cl)c(Cl)c2C1=O`: the result in test [1] and in test [2] was inactive.
Consider `CCCCCCCCCCCCC/C=C\[C@@H](O)[C@@H](N)CO`, for which the call in test [1] and in test [2] was inactive.
Turning to `Cc1cc(C)c(/C=C2/C(=O)Nc3ccccc32)[nH]1`, the compound was called inactive in test [1] and in test [2].
As for `Cc1ccccc1N1CCN(S(=O)(=O)C[C@@]23CC[C@H](C[C@H]2NC(=O)[C@@H](N)CCS(C)(=O)=O)C3(C)C)CC1`, the compound was called inactive in test [1] and in test [2].
Take `COC(=O)[C@H]1[C@H]2C[C@H]3c4[nH]c5ccccc5c4CCN3C[C@@H]2CC[C@@H]1O`: the compound was called inactive in test [1] and in test [2].
Regarding `C[C@@H](CN1c2ccccc2Sc2ccccc21)N(C)C`, the outcome in test [1] and in test [2] was inactive.
On to `CCN1CCC[C@@H]1CNC(=O)c1c(O)c(Cl)cc(Cl)c1OC`, for which the compound was called inactive in test [1] and in test [2].
As for `COc1ccccc1N1CCN(C[C@@H](O)COc2cccc3ccccc23)CC1`, the outcome in test [1] and in test [2] was inactive.
Regarding `CC(=O)S[C@@H]1CC2=CC(=O)CC[C@@]2(C)[C@H]2CC[C@]3(C)[C@H](CC[C@@]34CCC(=O)O4)[C@H]12`, the call in test [1] and in test [2] was inactive.
On to `CNC(=O)[C@@H]1O[C@@H](n2cnc3c(NCc4ccc(N)cc4)ncnc32)[C@@H](O)[C@H]1O`, for which the outcome in test [1] and in test [2] was inactive.
Regarding `CO[C@]1(NC(=O)CSCC#N)C(=O)N2C(C(=O)O)=C(CSc3nnnn3C)CS[C@H]21`, the result in test [1] and in test [2] was inactive.
In the case of `Cc1ccccc1CNc1ncnc2c1ncn2[C@@H]1O[C@@H](CO)[C@H](O)[C@@H]1O`, the outcome in test [1] and in test [2] was inactive.
`O=C(NCCNC[C@@H](O)COc1ccc(O)cc1)N1CCOCC1`: the call in test [1] and in test [2] was inactive.
`CN1CCN2c3ccccc3Cc3ccccc3[C@@H]2C1`: the call in test [1] and in test [2] was inactive.
Consider `CN(C)CC[C@H](c1ccc(Br)cc1)c1ccccn1`, for which the outcome in test [1] and in test [2] was inactive.
On to `C[C@@H]1CNCCN1S(=O)(=O)c1cccc2cnccc12`, for which the call in test [1] and in test [2] was inactive.
Regarding `CSc1ccc2c(c1)N(CC[C@H]1CCCCN1C)c1ccccc1S2`, the compound was called inactive in test [1] and in test [2].
On to `NCCCCNS(=O)(=O)c1cccc2c(Cl)cccc12`, for which the call in test [1] and in test [2] was inactive.
For `N[C@@H](CO)C(=O)NNCc1ccc(O)c(O)c1O`, the compound was called inactive in test [1] and in test [2].
Consider `COCCc1ccc(OC[C@H](O)CNC(C)C)cc1`, for which the compound was called inactive in test [1] and in test [2].
Consider `CC(=O)OCC1=C(C(=O)O)N2C(=O)[C@@H](NC(=O)Cc3cccs3)[C@@H]2SC1`, for which the outcome in test [1] and in test [2] was inactive.
Take `NC(=O)C1=CN([C@@H]2O[C@@H](COP(=O)(O)OP(=O)(O)OC[C@@H]3O[C@H](n4cnc5c(N)ncnc54)[C@@H](OP(=O)(O)O)[C@@H]3O)[C@H](O)[C@@H]2O)C=CC1`: the compound was called inactive in test [1] and in test [2].
Regarding `CC[C@H](C)C(=O)O[C@H]1CCC=C2C=C[C@H](C)[C@H](CC[C@@H]3C[C@H](O)CC(=O)O3)[C@H]21`, the compound was classed as inactive in test [1] and in test [2].
For the compound `C#C[C@H](N)CCC(=O)O`, the outcome in test [1] and in test [2] was inactive.
Turning to `CC1(C)CCC(NC(=O)[C@H](N)CCC(=O)O)CC1`, the compound was called inactive in test [1] and in test [2].
As for `CC(C)(C)NC[C@H](O)c1ccc(O)c(CO)c1`, the compound was called inactive in test [1] and in test [2].
Turning to `O=C(O)CCCC[C@H]1CCSS1`, the call in test [1] and in test [2] was inactive.
In the case of `N[C@H](Cc1ccc(F)cc1)C(=O)O`, the call in test [1] and in test [2] was inactive.
